# CYP2C19 act: human CYP2C19 activators, primary screen, biochemical, luminescence. activation factor at 5 µM. 96,000 tested, under 10 active. recombinant CYP2C19, luciferin-H EGE luminescence; stronger effect = higher value; 0 = fully inhibited enzyme, 1 = untreated enzyme. Cytochrome P450 2C19 (Homo sapiens), P33261;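 active means activation factor of at least 2 at 5 µM in the primary screen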;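 further: 0 = wells with 2.5 mM tranylcypromine and 1 = vehicle-only wells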
# Pyk2 oligo antag: antagonists of Pyk2 self-association, primary screen, Q293 cells, FERM NanoBiT luminescence, HTS; Protein-tyrosine kinase 2-beta (Homo sapiens), Q14289; stronger effect = lower value; z-score (the deposit names both 25 µM and 10 µM); 99,000 tested, 0.83% active; AID 1347419, 2020;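 active means Z-score of -3 or lower, scaled per plate to the spread of control and sample wells; inactive means z-score above -3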;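 further: negative z-score means lost luminescence so less FERM oligomerization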
# Target sequence (Q14289 whole entry, looked up): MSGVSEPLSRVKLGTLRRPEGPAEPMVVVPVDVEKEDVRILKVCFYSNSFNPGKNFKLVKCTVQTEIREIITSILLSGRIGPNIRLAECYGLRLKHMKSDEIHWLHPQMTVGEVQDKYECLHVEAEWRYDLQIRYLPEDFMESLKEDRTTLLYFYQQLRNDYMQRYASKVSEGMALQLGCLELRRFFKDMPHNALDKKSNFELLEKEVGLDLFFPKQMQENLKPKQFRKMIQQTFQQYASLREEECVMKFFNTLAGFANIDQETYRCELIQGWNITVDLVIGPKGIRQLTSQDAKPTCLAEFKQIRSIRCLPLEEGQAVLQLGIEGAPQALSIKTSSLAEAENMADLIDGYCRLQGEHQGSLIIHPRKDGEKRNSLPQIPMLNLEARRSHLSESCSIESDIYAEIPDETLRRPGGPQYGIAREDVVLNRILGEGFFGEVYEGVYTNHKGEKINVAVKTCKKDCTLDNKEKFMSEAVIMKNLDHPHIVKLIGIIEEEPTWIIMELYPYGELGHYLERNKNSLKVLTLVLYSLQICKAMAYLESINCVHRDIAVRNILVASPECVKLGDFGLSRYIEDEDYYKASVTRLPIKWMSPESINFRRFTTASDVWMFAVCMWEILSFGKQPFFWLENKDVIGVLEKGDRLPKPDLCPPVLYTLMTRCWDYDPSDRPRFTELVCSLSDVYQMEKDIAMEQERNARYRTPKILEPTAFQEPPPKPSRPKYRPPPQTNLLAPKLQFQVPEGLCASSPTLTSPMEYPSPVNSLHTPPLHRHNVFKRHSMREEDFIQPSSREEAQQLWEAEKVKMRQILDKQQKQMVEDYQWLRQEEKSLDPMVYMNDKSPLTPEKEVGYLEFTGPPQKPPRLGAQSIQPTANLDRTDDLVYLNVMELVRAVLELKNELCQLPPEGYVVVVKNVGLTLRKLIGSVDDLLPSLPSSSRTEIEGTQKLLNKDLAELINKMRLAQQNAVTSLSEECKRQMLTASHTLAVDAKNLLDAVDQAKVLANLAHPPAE
# CYP2C19 inh: blockers of cytochrome P450 2C19 activity – biochemical, luminescence, ADME assay, primary screen. P33261. CYP2C19 Supersomes, luciferin-H EGE luminescence, 30 min. inhibition, % at 5 µM. 96,000 tested, 21% active. AID 778, 2007;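 active means CYP2C19 inhibition above a set limit at 5 µM in the primary screen, cut at about 50% in these data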;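 further: plate controls were negative control wells for no effect and 2.5 mM tranylcypromine positive control for full effect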
# CYP2C9 inh: blockers of cytochrome P450 2C9 activity – biochemical, luminescence, ADME assay, primary screen. P11712. CYP2C9 Supersomes, luciferin-H conversion. inhibition, % at 5 µM. 96,000 tested, 20% active;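 active means blocking of liver enzyme CYP2C9 beyond about 50% at 5 µM, limit read from the data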
# CYP2C9 activ: human CYP2C9 activators, primary screen, biochemical, luminescence; 96,000 tested, 1.4% active; activation factor at 5 µM; recombinant CYP2C9, luciferin-H conversion; stronger effect = higher value; factor 1 = untreated enzyme, 0 = blocked; AID 1024, 2008;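 active means activation factor of 2 or more for CYP2C9 at a 5 µM dose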;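 further: 0 = sulfaphenazole-blocked wells and 1 = vehicle-only wells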
# The depositor's hits bear a star; · = no result shown. Sampled rows, rich in hits. Any-hit rate of the full collection: about 28%.
SMILES,CYP2C19 act,Pyk2 oligo antag,CYP2C19 inh,CYP2C9 inh,CYP2C9 activ
O=C(CNc1ccccc1-c1ccccc1)NCc1ccccc1,·,-0.3,·,·,·
COc1ncnc2sc(-c3ccccc3)cc12,0.2,1.13,76.5*,19.5,0.8
c1ccc(-c2nnc(CN3CCCc4ccccc43)o2)cc1,0.2,-0.95,77.9*,76.2*,0.2
N#CCSc1nc(-c2ccccc2)cs1,0.4,0.41,56.3*,-50.6,1.5
CCOc1ccc(C(CC(=O)O)NC(=O)c2ccco2)cc1OC (stereo not drawn),1.1,0.28,-10.7,-15.5,1.2
COc1ccc(OC)c(NC(=O)c2ccc(NC(C)=O)cc2)c1,1,-0.58,-1.1,-162.0,2.6*
O=C(CSc1nc(Nc2ccccc2)nc(N2CCOCC2)n1)Nc1ccccc1Cl,0,-2.65,95.2*,97.0*,0
CCc1ccc(C(C(=O)NCCOC)N(C(=O)Cn2nnc3ccccc32)c2cccnc2)cc1 (stereo not drawn),·,0.06,·,·,·
NC(=O)C(c1ccccc1)C1CCCC1 (stereo not drawn),0.8,0.4,16.5,-5.8,1.1
COc1cccc(OC)c1OCCCSc1nc(C)cc(=O)[nH]1,1,1.44,2.7,1.4,1
O=C(CSc1nc(SCC(=O)NCc2ccccc2)n(-c2ccccc2)n1)NCc1ccccc1,0.3,-1.9,66.0*,82.9*,0.2
CCc1ccc(Nc2oc(C)cc(=O)c2C(C)=O)cc1,1,0.14,3.1,11.6,0.9
Cc1nnc(SCC(=O)Nc2sc3c(c2C(N)=O)CCCC3)[nH]c1=O,1,-0.12,1.4,68.8*,0.3
CCCc1nnc(NC(=O)Cn2c(=O)oc3ccccc32)s1,0.6,-0.33,39.2,54.1*,0.5
O=C(Nc1cccc(-c2nc3ncccc3o2)c1)c1cc2ccccc2o1,0.7,-2.04,26.1,89.0*,0.1
O=C(C1CCCN(S(=O)(=O)c2cnc[nH]2)C1)N1CCN(Cc2ccccc2)CC1 (stereo not drawn),1,·,1.1,3.5,1
COc1cc(C(Nc2ccc3c(c2)OCO3)C(=O)NC2CCCCC2)cc(OC)c1OC (stereo not drawn),0.3,0.4,74.0*,27.5,0.7
O=C(O)C(Cc1ccccc1)N1C(=O)/C(=C/c2cccc3ccccc23)SC1=S (stereo not drawn),0.9,·,11.5,71.8*,0.3
Cc1ccccc1NC(=S)NN1CCN(C)CC1,1,0.47,-1.0,6.3,0.9
O=C1OCCC1Sc1ncnc2sccc12 (stereo not drawn),1.1,0.23,-6.6,-28.8,1.3
Cc1cccc(C)c1NC(=O)CC(NCCc1ccccc1)C(=O)O (stereo not drawn),·,0.43,·,·,·
COC(=O)C1=C(CSc2nncn2C)NC(=O)NC1c1cc(C)ccc1C (stereo not drawn),1,0.98,1.7,-8.2,1.1
CCOc1ccccc1N(CC(=O)Nc1ccc(S(=O)(=O)N2CCOCC2)cc1)S(=O)(=O)c1ccccc1,1,-1.18,-2.4,-1.5,1
Cc1nn(C)c(Oc2ccccc2)c1CCNS(=O)(=O)c1ccccc1,0.1,0.48,91.9*,46.5,0.5
CC(CCc1ccccc1)NS(=O)(=O)c1ccccc1 (stereo not drawn),0.5,0.39,54.8*,74.9*,0.3
SMILES,CYP2C19 act,Pyk2 oligo antag,CYP2C19 inh,CYP2C9 inh,CYP2C9 activ
OCCN(Cc1ccccc1)Cc1ccc(F)c(F)c1,0.2,-0.6,84.3*,29.6,0.7
CSc1nsc(SCc2ccc(Cl)cc2)n1,0.2,1.1,81.7*,13.1,0.9
Cc1nc2c(C)cccn2c1/C(O)=C1\C(=O)C(=O)N(CCN2CCOCC2)C1c1cccs1 (stereo not drawn),0.7,0.9,32.1,6.5,0.9
Cc1cc(C)c(S(=O)(=O)O)c(C)n1,0.9,0.63,9.9,7.0,0.9
CCOC(=O)c1cc(-c2ccccc2)sc1NC(=O)CN1C(=O)NC(CC)(c2ccc(F)cc2)C1=O (stereo not drawn),1.2,-0.96,-19.1,14.6,0.9
CC1(C)CC(=O)c2c(-c3cccnc3)n[nH]c2C1,0.9,-0.02,13.4,-6.4,1.1
CC(C)CCn1cnc2c(cnn2-c2ccc(Cl)cc2)c1=O,0.7,2.43,31.6,70.9*,0.3
O=C(N1CCOCC1)N(Cc1cccs1)C1CCCC1,1,0.24,4.2,3.6,1
Cc1ccc(NC(=O)CN2CCCCCC2)c(Br)c1,0.2,0.15,80.3*,13.8,0.9
CCCCCCCC(=O)NNC(=O)CCC(=O)O,·,2.52,·,·,·
COc1cc(-c2nnc(SCC3(c4ccccc4)OCCO3)o2)cc(OC)c1OC,0.2,-0.94,76.3*,-64.7,1.6
CCOC(=O)c1cc(-c2ccncc2)nc2c1c(C)nn2C,0,1.14,96.2*,50.4*,0.5
CCOc1ccccc1N1CCN(S(=O)(=O)c2ccc3c4c(cccc24)C(=O)N3)CC1,0.1,-1.33,90.9*,73.4*,0.3
COC(=O)CNC(=O)CN1C(=O)N(c2ccc(Cl)cc2)C(N(O)C(=O)Nc2ccc(Cl)cc2)C1(C)C (stereo not drawn),0.7,0.36,32.9,20.8,0.8
COc1ccc(N2C(=O)C3CCCN3C2c2ccccc2)cc1 (stereo not drawn),1,·,4.5,6.0,0.9
CS(=O)(=O)N1CCN(c2ccc(NC(=O)c3ccc(Br)o3)cc2)CC1,1,-0.52,3.5,6.4,0.9
Cc1ccc(-c2nc3ccccc3c(=O)n2CCN2CCOCC2)cc1,0.8,-0.47,19.7,4.3,1
CCn1c2ccccc2c2nnc(SCC(=O)N3CC(C)OC(C)C3)nc21 (stereo not drawn),0.8,-0.63,21.6,-32.9,1.3
CCN(CC)C(=O)C1CCCN(c2ccc([N+](=O)[O-])cc2/C=N/NC(=O)c2ccc([N+](=O)[O-])cc2)C1 (stereo not drawn),0.6,-0.18,37.5,-3.1,1
CCOc1ccc(CCNC(=O)C(C)n2nc(C)n3c(cc4occc43)c2=O)cc1OCC (stereo not drawn),0.7,0.53,27.2,62.2*,0.4
CC(C)C(NC(=O)OC(C)(C)C)C(=O)N1CCCC1C(=O)NC(Cc1ccccc1)C(N)=O (stereo not drawn),1.2,1.01,-20.7,-20.0,1.2
Cc1ccccc1NC(=O)CSc1nc(COc2ccccc2)nc2ccccc12,0.2,-1.14,75.9*,94.7*,0.1
CC(C)OCCCn1c(=N)c(C(N)=S)cc2c(=O)n3ccccc3nc21,0.2,-0.04,79.2*,24.6,0.8
Cc1ccc2[nH]c(SCC(=O)N3CCOCC3)nc2c1C,0.2,0.95,81.0*,16.3,0.8
Cc1onc(-c2ccccc2)c1C(=O)N1CCCc2ccccc21,0.3,0.24,69.4*,21.6,0.8
O=C1Nc2ccc(S(=O)(=O)N3CCCCCC3)c3cccc1c23,0.2,·,79.1*,43.0,0.6
